The supplement of paper PMC6897291
Counter-ions that a name gives are not always drawn.

What follows are compounds tested on U-2932 (assay: growth inhibition by drug alone (1 - RLU/untreated control) (fraction); higher = stronger inhibition). Details: 10 nM; time (day): 5; 177Lu-lilotomab satetraxetan 0 ug/ml.
Outline: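 A radiolabelled anti-CD37 antibody conjugate (~600 MBq/mg) was applied for 18 h at 0.5 µg/ml to RIVA and 1 µg/ml to U-2932 cells, with untreated cells run alongside. All cells were washed and seeded at 3,000 cells/well onto library-printed plates at 10/100 nM (RIVA) or 10/1,000 nM (U-2932). Growth inhibition was based on RealTime-Glo luminescence compared with untreated no-drug wells. Daily reads began on day 3 after 1 h at 37°C, with each value being 1 − RLU/mean of the 48 such wells on that plate.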

Row | Compound | growth inhibition by drug alone
1 | COC(=O)c1ccc2c(C(=Nc3ccc(N(C)C(=O)CN4CCN(C)CC4)cc3)c3ccccc3)c(O)[nH]c2c1 [BIBF1120 (Vargatef)] | -0.0213
2 | CC[C@@H]1/C=C(\C)C[C@H](C)C[C@H](OC)[C@H]2O[C@@](O)(C(=O)C(=O)N3CCCC[C@H]3C(=O)O[C@H](/C(C)=C/[C@@H]3CC[C@H](Cl)[C@H](OC)C3)[C@H](C)[C@@H](O)CC1=O)[C@H](C)C[C@@H]2OC [Pimecrolimus] | 0.272
3 | CN(C)CCOc1ccc(-c2nc(-c3ccncc3)c(-c3ccc4c(c3)CC/C4=N\O)[nH]2)cc1 | -0.0892
4 | COc1ccc(CCN2CCN(CCCc3ccccc3)CC2)cc1OC | -0.0184
5 | CNC(=O)c1cc(Oc2ccc(NC(=O)Nc3cc(C(C)(C)C)nn3-c3ccc4ncccc4c3)c(F)c2)ccn1 [DCC-2036 (Rebastinib)] | 0.096
6 | CCC(C)(C)C(=O)O[C@H]1C[C@@H](C)C=C2C=C[C@H](C)[C@H](CC[C@@H]3C[C@@H](O)CC(=O)O3)[C@H]21 [Simvastatin (Zocor)] | -0.00492
7 | CCc1ccc(CCOc2ccc(CC3SC(=O)NC3=O)cc2)nc1 (stereo unspecified) [Pioglitazone (Actos)] | -0.103
8 | O=C(O)C(Cc1c[nH]c2ccccc12)N1C(=O)c2ccccc2C1=O (stereo unspecified) | -0.0484

Same assay, conditions: 10 nM; time (day): 6; 177Lu-lilotomab satetraxetan 0 ug/ml

Row | Compound | growth inhibition by drug alone
9 | Nc1nc2[nH]cc(CCc3ccc(C(=O)N[C@@H](CCC(=O)O)C(=O)O)cc3)c2c(=O)[nH]1 [Pemetrexed] | -0.27
10 | COc1cc2nccc(Oc3ccc(NC(=O)Nc4cc(C)on4)c(Cl)c3)c2cc1OC [Tivozanib (AV-951)] | -0.0876
11 | CCC(=O)N1CCN(c2ccc(-n3c(=O)ccc4cnc5ccc(-c6cnc7ccccc7c6)cc5c43)cc2C(F)(F)F)CC1 [Torin 1] | -0.022
12 | COc1cccc2c1C(=O)c1c(O)c3c(c(O)c1C2=O)C[C@@](O)(C(=O)CO)C[C@@H]3O[C@H]1C[C@H](N)[C@@H](O)[C@H](C)O1 [Epirubicin Hydrochloride] | 0.093
13 | Clc1ccc(Nc2nnc(Cc3ccncc3)c3ccccc23)cc1 [Vatalanib dihydrochloride (PTK787)] | -0.0722
14 | COc1cc2nccc(Oc3ccc(NC(=O)C4(C(=O)Nc5ccc(F)cc5)CC4)cc3)c2cc1OC [XL-184 free base (Cabozantinib)] | -0.0896
15 | C[C@@H](O[C@H]1OCCN(Cc2n[nH]c(=O)[nH]2)[C@H]1c1ccc(F)cc1)c1cc(C(F)(F)F)cc(C(F)(F)F)c1 [Aprepitant (MK-0869)] | 0.0358
16 | COc1cc2c(cc1O)CC[C@@H]1[C@@H]2CC[C@]2(C)[C@@H](O)CC[C@@H]12 [2-Methoxyestradiol] | -0.0895
17 | CNCc1ccc(-c2[nH]c3cc(F)cc4c3c2CCNC4=O)cc1 | 0.155
18 | CC[C@@]1(O)C(=O)OCc2c1cc1n(c2=O)Cc2cc3c(CN(C)C)c(O)ccc3nc2-1 [Topotecan HCl] | 0.586
19 | Nc1cc(C(F)(F)F)c(-c2cc(N3CCOCC3)nc(N3CCOCC3)n2)cn1 | 0.0241
20 | CC(C)(C)c1ccc(S(=O)(=O)/C=C/C#N)cc1 | -0.0534
21 | C[C@]1(c2nc3c(C(N)=O)cccc3[nH]2)CCCN1 [ABT-888 (Veliparib)] | 0.0616
22 | Cc1ccc(NC(=O)c2ccc(CN3CC[C@H](N(C)C)C3)c(C(F)(F)F)c2)cc1Nc1nccc(-c2cncnc2)n1 [Bafetinib (INNO-406)] | 0.0553
23 | C[C@]12CC[C@@H]3c4ccc(O)cc4CC[C@H]3[C@@H]1CCC2=O [Estrone] | -0.00298
24 | O=C(c1ccc(OCCN2CCCCC2)cc1)c1c(-c2ccc(O)cc2)sc2cc(O)ccc12 [Evista (Raloxifene Hydrochloride)] | -0.131
25 | CCN(CC)CCNC(=O)c1c(C)[nH]c(/C=C2\C(=O)Nc3ccc(F)cc32)c1C [Sunitinib Malate (Sutent)] | -0.274
26 | CCOc1ccc(Nc2nc(-c3c(C)nc4ccccn34)cs2)cc1 | 0.0852
27 | C=CC(=O)N1CCC[C@@H](n2nc(-c3ccc(Oc4ccccc4)cc3)c3c(N)ncnc32)C1 | 0.634

Row | Compound | growth inhibition by drug alone
28 | CS(=O)(=O)c1cccc(CNc2nc(Nc3ccc4c(c3)CCC(=O)N4)ncc2C(F)(F)F)c1 | 0.0705
29 | CC(NC(=O)c1ccccc1/N=C/c1c(O)ccc2ccccc12)c1ccccc1 (stereo unspecified) [Sirtinol] | -0.0559
30 | CN(Cc1cnc2nc(N)nc(N)c2n1)c1ccc(C(=O)N[C@@H](CCC(=O)O)C(=O)O)cc1 [Abitrexate (Methotrexate)] | -0.0907
31 | OCCn1cc(-c2cnc3nnn(Cc4ccc5ncccc5c4)c3n2)cn1 | -0.156
32 | COc1cc(Nc2ncc(F)c(Nc3ccc4c(n3)NC(=O)C(C)(C)O4)n2)cc(OC)c1OC [R406(free base)] | -0.162
33 | COc1cccc2c1C(=O)c1c(O)c3c(c(O)c1C2=O)C[C@@](O)(C(=O)CO)C[C@@H]3O[C@H]1C[C@H](N)[C@H](O)[C@H](C)O1 [Doxorubicin (Adriamycin)] | 0.433
34 | CN(NC(=O)CC(=O)NN(C)C(=S)c1ccccc1)C(=S)c1ccccc1 [Elesclomol] | 0.825
35 | CN(C)CCOc1ccc(/C(=C(/CCCl)c2ccccc2)c2ccccc2)cc1 [Toremifene Citrate (Fareston, Acapodene)] | -0.0137
36 | CN1CCN(CCOc2cc(OC3CCOCC3)c3c(Nc4c(Cl)ccc5c4OCO5)ncnc3c2)CC1 [Saracatinib (AZD0530)] | -0.381
37 | CC(C)C[C@H](NC(=O)[C@H](Cc1ccccc1)NC(=O)c1cnccn1)B(O)O [Bortezomib (Velcade)] | 0.978
38 | Cn1cncc1[C@@](N)(c1ccc(Cl)cc1)c1ccc2c(c1)c(-c1cccc(Cl)c1)cc(=O)n2C [Tipifarnib (Zarnestra)] | -0.0584
39 | COC(=O)c1ccc2c(C(=Nc3ccc(N(C)C(=O)CN4CCN(C)CC4)cc3)c3ccccc3)c(O)[nH]c2c1 [BIBF1120 (Vargatef)] | 0.0413
40 | CC[C@@H]1/C=C(\C)C[C@H](C)C[C@H](OC)[C@H]2O[C@@](O)(C(=O)C(=O)N3CCCC[C@H]3C(=O)O[C@H](/C(C)=C/[C@@H]3CC[C@H](Cl)[C@H](OC)C3)[C@H](C)[C@@H](O)CC1=O)[C@H](C)C[C@@H]2OC [Pimecrolimus] | 0.287
41 | CN(C)CCOc1ccc(-c2nc(-c3ccncc3)c(-c3ccc4c(c3)CC/C4=N\O)[nH]2)cc1 | 0.0453
42 | COc1ccc(CCN2CCN(CCCc3ccccc3)CC2)cc1OC | -0.287
43 | CNC(=O)c1cc(Oc2ccc(NC(=O)Nc3cc(C(C)(C)C)nn3-c3ccc4ncccc4c3)c(F)c2)ccn1 [DCC-2036 (Rebastinib)] | -0.234
44 | CCC(C)(C)C(=O)O[C@H]1C[C@@H](C)C=C2C=C[C@H](C)[C@H](CC[C@@H]3C[C@@H](O)CC(=O)O3)[C@H]21 [Simvastatin (Zocor)] | 0.136
45 | CCc1ccc(CCOc2ccc(CC3SC(=O)NC3=O)cc2)nc1 (stereo unspecified) [Pioglitazone (Actos)] | -0.0806
46 | O=C(O)C(Cc1c[nH]c2ccccc12)N1C(=O)c2ccccc2C1=O (stereo unspecified) | -0.236
